# Laboratory results reported in PubChem BioAssay AID651808 (Broad Institute, 2012).
# “And” between values parts separate entries of the source, which are not always exact repeats. Equal entries are not always repeated. Inconclusive results are not listed. The source made the active and inactive calls. The rule behind the calls is not given here.
# Test: dose response, DH231 delta cqsS, luminescence, dry powder (AID 651808)
# Conditions: V. cholerae DH231 delta cqsS, luxCDABE luminescence, 6 h; at 80 µM; test 2; stronger effect = higher value
row,SMILES,max activity (light induction)
1,CCn1nnnc1NCc1ccc(N2CCCC2)cc1,-52.6% (inactive)
2,CCn1nnnc1NCc1ccc(C(C)C)cc1,-41.8% (inactive) and -46.4% (inactive)
3,O=C(Cc1ccc(-c2ccccc2)cc1)NC1CCCCC1,-14.6% (inactive)
4,CCCn1nnnc1NCc1ccc(C(C)C)cc1,-51.3% (inactive)
5,O=C(Cc1cccc(OC(F)(F)F)c1)NC1CCCC1,-5.92% (inactive)
6,CCC(C)NC(=O)Cc1ccc(-c2ccccc2)cc1 (centres undefined),-31.1% (inactive)
7,O=C(Cc1ccc(-c2ccccc2)cc1)NC1CCC1,-12.2% (inactive)
8,CC(C)c1ccc(CNc2nnnn2C)cc1,-24.7% (inactive)
9,CC(C)NC(=O)Cc1ccc(-c2ccccc2)cc1,-26.8% (inactive)
10,CCC(CC)NC(=O)Cc1ccc(-c2ccccc2)cc1,-17.5% (inactive)
11,O=C(Cc1ccccc1F)NC1CCCC1,0.357% (inactive)
12,O=C(Cc1ccccc1Cl)NC1CCCC1,-18.1% (inactive)
13,O=C(NCc1ccc(-c2ccccc2)cc1)C1CCCC1,-17% (inactive)
14,CS(=O)(=O)c1ccc(CC(=O)NC2CCCC2)cc1,-47.4% (inactive)
15,O=C(Cc1ccccc1OC(F)(F)F)NC1CCCC1,-14.6% (inactive)
16,O=C(Cc1cccc(F)c1)NC1CCCC1,-4.2% (inactive)
17,CCCn1nnnc1NCc1ccccc1Cl,-58.8% (inactive)
18,O=C(Cc1ccc(-c2ccccc2)cc1)NC1CCCC1,-13.9% (inactive) and -5.11% (inactive)
19,CCCn1nnnc1NCc1ccc(N2CCCC2)cc1,-55.4% (inactive)
20,O=C(Cc1ccccc1C(F)(F)F)NC1CCCC1,-7.17% (inactive)
21,Cn1nnnc1NCc1ccc(N2CCCC2)cc1,-32.9% (inactive)
22,COc1ccc(CC(=O)NC2CCCC2)cc1,-4.11% (inactive)
23,O=C(Cc1ccc(-c2ccccc2)cc1)NC1CCOCC1,-9.06% (inactive)

# Same assay, conditions: V. cholerae DH231 delta cqsS, luxCDABE luminescence, 6 h; measured here: test 1 replicate run; at 80 µM; test 1; stronger effect = higher value
row,SMILES,max activity (light induction)
1,CCn1nnnc1NCc1ccc(N2CCCC2)cc1,-42.4%
2,CCn1nnnc1NCc1ccc(C(C)C)cc1,-24.1% and -23.5%
3,CCCn1nnnc1NCc1ccc(C(C)C)cc1,-24.4%
4,CCn1nnc(NCc2ccc(C)cc2)n1,-23%
5,CCCn1nnnc1NCc1ccc(N2CCCC2)cc1,-46.1%
6,Cn1nnnc1NCc1ccc(N2CCCC2)cc1,-32.2%
